# According to PubChem BioAssay AID1159580 (chemical genetic matrix, 2015):
# “And” between values parts separate entries of the source, which are not always exact repeats. Equal entries are not always repeated. The whole screen tested about 5,500 compounds, of which about 2,000 (36%) were called active. Not shown: some 18% with an inconclusive outcome. Cut-off read from the data, not from the text of the source: active = normalized growth mostly below about 0.91 (no sharp cut-off); inconclusive = no clear call, values can overlap the other calls; inactive = mostly above about 0.92. The list shows a part of the results.
# Assay: chemical genetic growth profiling, strain panel (AID 1159580);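 note: tested at 20 µM; growth read once vehicle control cultures reached saturation at 30 °C; 1 = growth at the plate median or of vehicle wells; lower values mean less growth of the strain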
# Conditions: S. cerevisiae deletion strains, growth OD
smiles,measurement,setting,value
CC(C(=O)O)c1ccc2c(c1)[nH]c1ccc(Cl)cc12 (configuration not stated),normalized growth,"locus YAL013W, strain DEP1, stronger effect = lower value",1.02 (inactive)
same,normalized growth,"locus YAL021C, strain ccr4, stronger effect = lower value",0.949 (inactive)
same,normalized growth,"locus YAL026C, strain drs2, stronger effect = lower value",0.953 (inactive)
same,normalized growth,"locus YAL030W, strain snc1, stronger effect = lower value",0.979 (inactive)
same,normalized growth,"locus YBL061C, strain skt5, stronger effect = lower value",0.955 (inactive)
same,normalized growth,"locus YBR009C, strain hhf1, stronger effect = lower value",0.979 (inactive)
same,normalized growth,"locus YBR021W, strain FUR4, stronger effect = lower value",1 (inactive)
same,normalized growth,"locus YBR023C, strain chs3, stronger effect = lower value",0.973 (inactive)
same,normalized growth,"locus YBR171W, strain sec66, stronger effect = lower value",0.981 (inactive)
same,normalized growth,"locus YBR229C, strain ROT2, stronger effect = lower value",1.01 (inactive)
same,normalized growth,"locus YBR231C, strain swc5, stronger effect = lower value",0.981 (inactive)
same,normalized growth,"locus YBR279W, strain paf1, stronger effect = lower value",0.957 (inactive)
same,normalized growth,"locus YCL011C, strain gbp2, stronger effect = lower value",1 (inactive)
same,normalized growth,"locus YCL016C, strain dcc1, stronger effect = lower value",0.951 (inactive)
same,normalized growth,"locus YCL029C, strain bik1, stronger effect = lower value",0.982 (inactive)
same,normalized growth,"locus YCL061C, strain MRC1, stronger effect = lower value",0.978 (inactive)
same,normalized growth,"locus YCL069W, strain vba3, stronger effect = lower value",1.01 (inactive)
same,normalized growth,"locus YCR088W, strain abp1, stronger effect = lower value",0.973 (inactive)
same,normalized growth,"locus YDL005C, strain med2, stronger effect = lower value",0.975 (inactive)
same,normalized growth,"locus YDL035C, strain GPR1, stronger effect = lower value",1 (inactive)
same,normalized growth,"locus YDL040C, strain nat1, stronger effect = lower value",0.978 (inactive)
same,normalized growth,"locus YDL074C, strain BRE1, stronger effect = lower value",1.03 (inactive)
same,normalized growth,"locus YDL101C, strain DUN1, stronger effect = lower value",1.02 (inactive)
same,normalized growth,"locus YDL134C, strain PPH21, stronger effect = lower value",1.01 (inactive)
same,normalized growth,"locus YDL185W, strain tfp1, stronger effect = lower value",0.948 (inactive)
same,normalized growth,"locus YDL192W, strain arf1, stronger effect = lower value",0.954 (inactive)
same,normalized growth,"locus YDR001C, strain nth1, stronger effect = lower value",0.996 (inactive)
same,normalized growth,"locus YDR069C, strain doa4, stronger effect = lower value",0.984 (inactive)
same,normalized growth,"locus YDR101C, strain arx1, stronger effect = lower value",0.972 (inactive)
same,normalized growth,"locus YDR137W, strain rgp1, stronger effect = lower value",0.945 (inactive)
same,normalized growth,"locus YDR150W, strain NUM1, stronger effect = lower value",1.02 (inactive)
same,normalized growth,"locus YDR159W, strain sac3, stronger effect = lower value",0.895 (inactive)
same,normalized growth,"locus YDR162C, strain NBP2, stronger effect = lower value",1.02 (inactive)
same,normalized growth,"locus YDR195W, strain ref2",1.01 (inactive)
same,normalized growth,"locus YDR297W, strain sur2, stronger effect = lower value",0.983 (inactive)
same,normalized growth,"locus YDR318W, strain mcm21, stronger effect = lower value",0.972 (inactive)
same,normalized growth,"locus YDR334W, strain swr1, stronger effect = lower value",0.994 (inactive)
same,normalized growth,"locus YDR335W, strain msn5, stronger effect = lower value",0.984 (inactive)
same,normalized growth,"locus YDR388W, stronger effect = lower value",0.978 (inactive)
same,normalized growth,"locus YDR392W, strain spt3, stronger effect = lower value",0.832 (inactive)
same,normalized growth,"locus YDR502C, strain sam2, stronger effect = lower value",0.999 (inactive)
same,normalized growth,"locus YEL003W, strain gim4, stronger effect = lower value",0.996 (inactive)
same,normalized growth,"locus YEL037C, strain rad23, stronger effect = lower value",0.99 (inactive)
same,normalized growth,"locus YEL061C, strain CIN8 (second series), stronger effect = lower value",0.975 (inactive)
same,normalized growth,"locus YEL061C, strain CIN8, stronger effect = lower value",1 (inactive)
same,normalized growth,"locus YER015W, strain faa2, stronger effect = lower value",1 (inactive)
same,normalized growth,"locus YER016W, strain bim1, stronger effect = lower value",0.978 (inactive)
same,normalized growth,"locus YER110C, stronger effect = lower value",0.971 (inactive)
same,normalized growth,"locus YER111C, strain swi4, stronger effect = lower value",0.99 (inactive)
same,normalized growth,"locus YER155C, strain BEM2 (second series), stronger effect = lower value",0.952 (inactive)
same,normalized growth,"locus YER155C, strain BEM2, stronger effect = lower value",0.997 (inactive)
same,normalized growth,"locus YER167W, strain BCK2, stronger effect = lower value",1 (inactive)
same,normalized growth,"locus YFR010W, strain ubp6, stronger effect = lower value",0.999 (inactive)
same,normalized growth,"locus YGL078C, strain dbp3, stronger effect = lower value",0.988 (inactive)
same,normalized growth,"locus YGL086W, strain mad1, stronger effect = lower value",0.983 (inactive)
same,normalized growth,"locus YGL167C, strain pmr1, stronger effect = lower value",1 (inactive)
same,normalized growth,"locus YGL173C, strain kem1, stronger effect = lower value",0.961 (inactive)
same,normalized growth,"locus YGL227W, strain vid30, stronger effect = lower value",1 (inactive)
same,normalized growth,"locus YGL240W, strain doc1, stronger effect = lower value",0.92 (inactive)
same,normalized growth,"locus YGL248W, strain PDE1, stronger effect = lower value",1.01 (inactive)
same,normalized growth,"locus YGL253W, strain hxk2, stronger effect = lower value",0.968 (inactive)
same,normalized growth,"locus YGR078C, strain PAC10, stronger effect = lower value",1.02 (inactive)
same,normalized growth,"locus YGR135W, strain pre9, stronger effect = lower value",0.995 (inactive)
same,normalized growth,"locus YGR229C, strain SMI1, stronger effect = lower value",1.04 (inactive)
same,normalized growth,"locus YGR252W, strain gcn5, stronger effect = lower value",0.885 (inactive)
same,normalized growth,"locus YHR013C, strain ard1, stronger effect = lower value",0.96 (inactive)
same,normalized growth,"locus YHR027C, strain rpn1, stronger effect = lower value",0.991 (inactive)
same,normalized growth,"locus YHR030C, strain SLT2, stronger effect = lower value",1 (inactive) and 0.303 (active)
same,normalized growth,"locus YHR079C, strain IRE1 (second series), stronger effect = lower value",0.976 (inactive)
same,normalized growth,"locus YHR079C, strain IRE1, stronger effect = lower value",0.369 (active)
same,normalized growth,"locus YHR094C, strain hxt1, stronger effect = lower value",0.987 (inactive)
same,normalized growth,"locus YHR129C, strain ARP1, stronger effect = lower value",1 (inactive)
same,normalized growth,"locus YHR142W, strain chs7, stronger effect = lower value",0.971 (inactive)
same,normalized growth,"locus YHR200W, strain rpn10, stronger effect = lower value",0.98 (inactive)
same,normalized growth,"locus YIL066C, strain RNR3, stronger effect = lower value",0.994 (inactive)
same,normalized growth,"locus YIL073C, strain SPO22, stronger effect = lower value",0.971 (inactive)
same,normalized growth,"locus YIL125W, strain kgd1, stronger effect = lower value",0.929 (active)
same,normalized growth,"locus YIR030C, strain dcg1, stronger effect = lower value",0.992 (inactive)
same,normalized growth,"locus YJL092W, strain hpr5, stronger effect = lower value",0.982 (inactive)
same,normalized growth,"locus YJL095W, strain BCK1 (second series), stronger effect = lower value",0.988 (inactive)
same,normalized growth,"locus YJL095W, strain BCK1, stronger effect = lower value",1 (inactive) and 0.272 (active)
same,normalized growth,"locus YJL115W, strain asf1, stronger effect = lower value",0.985 (inactive)
same,normalized growth,"locus YJL129C, strain trk1, stronger effect = lower value",0.912 (inactive)
same,normalized growth,"locus YJL134W, strain LCB3, stronger effect = lower value",1.01 (inactive)
same,normalized growth,"locus YJL154C, strain vps35, stronger effect = lower value",0.99 (inactive)
same,normalized growth,"locus YJL164C, strain tpk1, stronger effect = lower value",0.982 (inactive)
same,normalized growth,"locus YJL166W, strain qcr8, stronger effect = lower value",1 (inactive)
same,normalized growth,"locus YJL168C, strain set2, stronger effect = lower value",0.983 (inactive)
same,normalized growth,"locus YJL187C, strain SWE1 (second series), stronger effect = lower value",1.01 (inactive)
same,normalized growth,"locus YJL187C, strain SWE1, stronger effect = lower value",0.97 (inactive)
same,normalized growth,"locus YJR043C, strain POL32, stronger effect = lower value",1.01 (inactive)
same,normalized growth,"locus YJR066W, strain TOR1, stronger effect = lower value",0.492 (active)
